Test results as given in PubChem BioAssay (EPA / NIEHS).
Values joined by “and” are separate entries in the source; they are usually repeats but may differ in a detail not shown here. Identical values can stand only once. Records with an inconclusive call do not appear. More than one record can exist for a structure, and the calls need not agree. Active and inactive are the calls of the source. The calls were made as follows, unless noted: active = hit-call score of the fitted dose curve at least 0.9, where 1 is the maximum; inconclusive = response in the unintended direction; inactive = score below 0.9.

Key:
[1] = target: human Thyroid Receptor Alpha (TRa), THRA (gene 7067) (UniProt P10827); test: NVS_NR_hTRa_Antagonist: NovaScreen (NVS) Nuclear Receptor Binding Assay for human Thyroid Receptor Alpha Antagonism (TRa) (AID 2283362);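 also: activity is loss of signal relative to DMSO baseline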
Method in brief: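 Extracted protein, cell-free; 1 h incubation after dosing; AlphaLISA chemiluminescence binding readout. DMSO = baseline/neg ctrl; signal loss = activity. Primary: duplicate, 25 uM; secondary: conc. series on actives.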

[2] = target: Glucocorticoid receptor (Homo sapiens) (UniProt P04150); test: NVS_NR_hGR: NovaScreen (NVS) Nuclear Receptor Binding Assay for human Glucocorticoid Receptor (GR) (AID 2283363);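 as to AC50: activity is loss of specific radioligand binding signal relative to DMSO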
Sequence of Glucocorticoid receptor (Homo sapiens) (P04150 whole entry, looked up): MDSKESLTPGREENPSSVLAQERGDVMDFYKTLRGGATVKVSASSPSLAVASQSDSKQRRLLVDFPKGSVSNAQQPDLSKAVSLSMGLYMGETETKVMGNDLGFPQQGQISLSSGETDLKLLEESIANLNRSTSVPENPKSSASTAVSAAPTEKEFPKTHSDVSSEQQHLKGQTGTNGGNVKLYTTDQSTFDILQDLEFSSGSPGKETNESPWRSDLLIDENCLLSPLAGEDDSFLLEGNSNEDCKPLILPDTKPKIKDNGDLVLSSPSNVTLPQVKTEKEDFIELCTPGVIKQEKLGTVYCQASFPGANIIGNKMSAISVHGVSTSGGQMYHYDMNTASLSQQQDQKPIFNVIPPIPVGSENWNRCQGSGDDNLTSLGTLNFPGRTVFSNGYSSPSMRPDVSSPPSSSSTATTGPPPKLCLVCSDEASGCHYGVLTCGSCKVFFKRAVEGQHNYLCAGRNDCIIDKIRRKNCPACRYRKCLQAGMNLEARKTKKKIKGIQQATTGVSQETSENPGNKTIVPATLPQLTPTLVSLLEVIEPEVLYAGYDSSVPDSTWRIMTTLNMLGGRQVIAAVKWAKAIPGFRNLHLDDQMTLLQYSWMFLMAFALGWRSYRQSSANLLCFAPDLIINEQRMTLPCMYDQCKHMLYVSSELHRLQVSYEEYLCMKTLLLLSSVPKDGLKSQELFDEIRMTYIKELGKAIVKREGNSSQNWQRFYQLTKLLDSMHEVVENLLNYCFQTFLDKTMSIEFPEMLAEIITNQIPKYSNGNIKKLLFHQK
Method in brief: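 Cell-free radioligand binding with extracted receptor protein, read by filter-based scintillation counting 16 hours after dosing. Loss of specific signal versus DMSO baseline was scored. Primary screen ran in duplicate at 25 uM; actives were followed up in concentration series.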

[3] = target: rat Androgen Receptor (AR), Ar (gene 24208) (UniProt P15207); test: NVS_NR_rAR: NovaScreen (NVS) Nuclear Receptor Binding Assay for rat Androgen Receptor (AR) (AID 2283366)
Sequence of rat Androgen Receptor (AR), Ar (gene 24208) (P15207 whole entry, looked up): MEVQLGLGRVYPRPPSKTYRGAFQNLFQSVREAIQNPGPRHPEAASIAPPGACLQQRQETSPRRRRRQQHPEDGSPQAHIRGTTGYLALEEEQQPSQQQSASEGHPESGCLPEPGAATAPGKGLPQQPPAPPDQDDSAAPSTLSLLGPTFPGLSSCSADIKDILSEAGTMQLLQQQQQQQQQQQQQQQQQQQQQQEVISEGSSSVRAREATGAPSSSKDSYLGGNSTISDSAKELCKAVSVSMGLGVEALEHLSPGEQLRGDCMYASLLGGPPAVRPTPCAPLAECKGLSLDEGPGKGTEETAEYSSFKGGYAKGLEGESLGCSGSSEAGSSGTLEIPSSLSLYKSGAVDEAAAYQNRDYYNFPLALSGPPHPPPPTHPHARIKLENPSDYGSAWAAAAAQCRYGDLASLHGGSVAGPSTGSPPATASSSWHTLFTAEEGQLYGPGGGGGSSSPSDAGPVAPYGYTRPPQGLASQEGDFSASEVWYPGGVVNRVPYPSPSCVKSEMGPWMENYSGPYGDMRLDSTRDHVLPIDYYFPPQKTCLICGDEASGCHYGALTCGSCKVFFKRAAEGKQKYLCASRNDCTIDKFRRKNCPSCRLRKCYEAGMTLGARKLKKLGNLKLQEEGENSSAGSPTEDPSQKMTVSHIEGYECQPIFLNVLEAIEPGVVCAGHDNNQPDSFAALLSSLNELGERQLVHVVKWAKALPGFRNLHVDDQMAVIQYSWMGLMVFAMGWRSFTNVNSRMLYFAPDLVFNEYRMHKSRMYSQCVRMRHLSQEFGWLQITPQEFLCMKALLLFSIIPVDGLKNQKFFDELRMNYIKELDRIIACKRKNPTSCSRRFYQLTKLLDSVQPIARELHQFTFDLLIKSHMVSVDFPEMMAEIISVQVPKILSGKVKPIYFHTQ
Method in brief: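 Cell-free radioligand binding on extracts of prostate from testosterone-pretreated rats, read by filter-based scintillation counting 18 h after dosing. Loss of bound signal fitted positively versus DMSO; primary screen in duplicate at 25 uM, actives followed up in concentration series.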

[4] = target: Peroxisome proliferator-activated receptor gamma (Homo sapiens) (UniProt P37231); test: NVS_NR_hPPARg: NovaScreen (NVS) Nuclear Receptor Binding Assay for human Peroxisome Proliferator-activated Receptor gamma (PPARg) (AID 2283370)
Sequence of Peroxisome proliferator-activated receptor gamma (Homo sapiens) (P37231 whole entry, looked up): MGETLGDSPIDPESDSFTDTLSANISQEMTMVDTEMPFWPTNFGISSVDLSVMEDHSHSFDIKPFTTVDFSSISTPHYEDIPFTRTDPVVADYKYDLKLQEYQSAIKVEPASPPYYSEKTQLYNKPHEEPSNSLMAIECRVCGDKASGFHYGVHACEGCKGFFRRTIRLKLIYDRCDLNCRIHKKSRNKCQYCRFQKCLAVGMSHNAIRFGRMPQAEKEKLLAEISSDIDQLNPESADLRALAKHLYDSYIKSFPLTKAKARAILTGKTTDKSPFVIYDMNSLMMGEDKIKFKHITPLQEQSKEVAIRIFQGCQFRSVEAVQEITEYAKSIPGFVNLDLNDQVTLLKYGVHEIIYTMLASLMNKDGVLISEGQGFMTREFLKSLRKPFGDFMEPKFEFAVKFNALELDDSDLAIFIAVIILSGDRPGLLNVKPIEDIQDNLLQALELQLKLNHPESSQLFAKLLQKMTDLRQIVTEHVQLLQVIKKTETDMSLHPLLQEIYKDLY
Method in brief: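 Chemicals were tested first in duplicate at 25 uM, then in concentration series if active. Binding to cell-free PPARg protein was measured by fluorescence polarization after 2 h, with loss of signal scored against DMSO.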

[5] = target: Estrogen receptor (Homo sapiens) (UniProt P03372); test: OT_ERa_GFPERaERE_0480: Odyssey Thera (OT) 8-hour HeLa Transcription Induction Assay for Estrogen Receptor (AID 2283381; active = hit-call score of the fitted dose curve at least 0.9, where 1 is the maximum; inactive = score below 0.9)
Sequence of Estrogen receptor (Homo sapiens) (P03372 whole entry, looked up): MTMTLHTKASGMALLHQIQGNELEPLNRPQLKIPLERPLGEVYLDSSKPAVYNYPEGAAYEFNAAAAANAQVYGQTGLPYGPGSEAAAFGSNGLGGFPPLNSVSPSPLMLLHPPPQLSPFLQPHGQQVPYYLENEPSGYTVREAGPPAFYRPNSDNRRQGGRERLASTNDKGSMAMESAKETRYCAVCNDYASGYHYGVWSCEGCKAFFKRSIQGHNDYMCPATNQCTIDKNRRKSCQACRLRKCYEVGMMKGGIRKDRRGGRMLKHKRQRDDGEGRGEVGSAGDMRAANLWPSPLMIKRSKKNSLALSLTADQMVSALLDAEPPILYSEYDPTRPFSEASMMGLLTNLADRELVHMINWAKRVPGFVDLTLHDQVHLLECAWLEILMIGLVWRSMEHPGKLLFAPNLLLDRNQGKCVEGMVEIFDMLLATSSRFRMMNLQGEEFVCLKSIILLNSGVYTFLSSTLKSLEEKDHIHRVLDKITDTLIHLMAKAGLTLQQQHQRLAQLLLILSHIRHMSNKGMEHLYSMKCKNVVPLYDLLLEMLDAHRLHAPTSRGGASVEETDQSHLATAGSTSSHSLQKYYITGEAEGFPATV
Method in brief: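 HeLa cells expressing GFP reporter under estrogen response element, imaged 8 h after dosing. GFP induction quantified by high-content fluorescence microscopy image analysis; gain of signal fitted versus DMSO.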

[6] = target: Estrogen receptor (Homo sapiens) (UniProt P03372); test: OT_ERa_GFPERaERE_0120: Odyssey Thera (OT) 2-hour HeLa Transcription Induction Assay for Estrogen Receptor (AID 2283382)
Method in brief: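 HeLa cells were dosed for 2 h, then GFP reporter induction was quantified by fluorescence microscopy with high-content image analysis. Gain of signal fitted against DMSO baseline.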

[7] = target: Retinoic acid receptor RXR-alpha (Homo sapiens) (UniProt P19793); test: OT_NURR1_NURR1RXRa_0480: Odyssey Thera (OT) 8-hour HEK293T Protein Complementation Assay for Nurr1/retinoid X receptor (RXR) (AID 2283385)
Sequence of Retinoic acid receptor RXR-alpha (Homo sapiens) (P19793 whole entry, looked up, the tested form may be a part): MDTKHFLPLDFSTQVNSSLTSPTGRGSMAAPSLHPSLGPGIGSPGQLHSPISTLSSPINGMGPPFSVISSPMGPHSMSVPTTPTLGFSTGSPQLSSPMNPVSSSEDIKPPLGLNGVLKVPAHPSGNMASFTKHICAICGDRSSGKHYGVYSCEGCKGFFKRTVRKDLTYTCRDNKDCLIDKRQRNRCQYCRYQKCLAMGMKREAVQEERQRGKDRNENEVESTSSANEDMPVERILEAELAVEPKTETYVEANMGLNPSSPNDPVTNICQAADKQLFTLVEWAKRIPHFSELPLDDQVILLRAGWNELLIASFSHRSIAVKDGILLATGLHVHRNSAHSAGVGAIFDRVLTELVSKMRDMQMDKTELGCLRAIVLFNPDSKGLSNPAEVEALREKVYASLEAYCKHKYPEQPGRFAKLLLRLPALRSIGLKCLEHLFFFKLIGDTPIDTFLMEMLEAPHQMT
Method in brief: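 HEK293T cells expressing Nurr1 and RXRα fused to reporter fragments (protein-fragment complementation); fluorescence measured 8 h after dosing. Gain of signal fitted relative to DMSO.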

[8] = target: Retinoic acid receptor RXR-alpha (Homo sapiens) (UniProt P19793); test: OT_NURR1_NURR1RXRa_1440: Odyssey Thera (OT) 24-hour HEK293T Protein Complementation Assay for Nurr1/retinoid X receptor (RXR) (AID 2283386)
Method in brief: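 HEK293T protein-fragment complementation of Nurr1 and RXRα fused to reporter fragments; compounds 24 h. Fluorescence gain from reconstituted reporter fitted versus DMSO.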

[9] = target: human Adenosine Transporter (Adot), SLC29A1 (gene 2030) (UniProt Q99808); test: NVS_TR_hAdoT: NovaScreen (NVS) Transporter Assay for human Adenosine Transporter (Adot) (AID 2283368)
Sequence of human Adenosine Transporter (Adot), SLC29A1 (gene 2030) (Q99808 whole entry, looked up): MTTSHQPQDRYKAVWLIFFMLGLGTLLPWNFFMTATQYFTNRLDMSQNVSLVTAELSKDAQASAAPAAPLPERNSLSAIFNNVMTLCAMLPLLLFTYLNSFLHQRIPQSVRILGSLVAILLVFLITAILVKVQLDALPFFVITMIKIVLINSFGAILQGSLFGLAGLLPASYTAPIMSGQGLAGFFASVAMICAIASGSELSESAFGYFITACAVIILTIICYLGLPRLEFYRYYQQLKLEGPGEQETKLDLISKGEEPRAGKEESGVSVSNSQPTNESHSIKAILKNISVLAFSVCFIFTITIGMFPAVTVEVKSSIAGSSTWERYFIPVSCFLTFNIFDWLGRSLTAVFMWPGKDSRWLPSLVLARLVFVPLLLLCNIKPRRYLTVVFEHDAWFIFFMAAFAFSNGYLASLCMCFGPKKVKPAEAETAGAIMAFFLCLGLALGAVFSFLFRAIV
Method in brief: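 U937-derived membranes, cell-free radioligand binding, filter scintillation 1 h after dosing. 25 uM duplicate screen; hits (e.g. 30% inhibition) run in concentration-response up to 50 uM; loss of signal versus DMSO.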

[10] = target: mouse Estrogen Receptor alpha (Era), Esr1 (gene 13982) (UniProt P19785); test: NVS_NR_mERa: NovaScreen (NVS) Nuclear Receptor Binding Assay for mouse Estrogen Receptor alpha (Era) (AID 2283378);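 also: hit means loss of bound radioligand signal relative to DMSO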
Sequence of mouse Estrogen Receptor alpha (Era), Esr1 (gene 13982) (P19785 whole entry, looked up): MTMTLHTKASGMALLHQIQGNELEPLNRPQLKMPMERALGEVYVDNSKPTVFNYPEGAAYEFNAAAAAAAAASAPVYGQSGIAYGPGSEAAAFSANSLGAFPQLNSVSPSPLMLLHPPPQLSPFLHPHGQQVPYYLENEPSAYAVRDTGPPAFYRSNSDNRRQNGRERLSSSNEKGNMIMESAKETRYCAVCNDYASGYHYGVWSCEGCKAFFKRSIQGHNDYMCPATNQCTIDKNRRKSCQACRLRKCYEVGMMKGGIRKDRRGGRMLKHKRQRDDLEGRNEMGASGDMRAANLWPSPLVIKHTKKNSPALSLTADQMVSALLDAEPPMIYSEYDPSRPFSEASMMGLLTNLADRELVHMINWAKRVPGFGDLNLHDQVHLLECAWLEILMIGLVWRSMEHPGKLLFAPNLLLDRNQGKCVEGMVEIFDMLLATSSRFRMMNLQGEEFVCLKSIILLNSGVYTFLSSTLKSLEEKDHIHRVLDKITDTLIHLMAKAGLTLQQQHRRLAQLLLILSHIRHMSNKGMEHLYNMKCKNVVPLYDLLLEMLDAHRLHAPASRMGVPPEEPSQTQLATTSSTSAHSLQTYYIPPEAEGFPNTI
Method in brief: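 Extracted mouse Era incubated with tritiated or iodinated radioligand plus test chemical, 18 h. Bound fraction separated on filters, counted by scintillation. DMSO = negative control/baseline; duplicate single-point at 25 uM, then concentration-response follow-up.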

[11] = target: Bile acid receptor (Homo sapiens) (UniProt Q96RI1); test: OT_FXR_FXRSRC1_0480: Odyssey Thera (OT) 8-hour HEK293T Protein-Complementation Assay for Farnesoid X receptor/SRC-1 Co-activator (AID 2283383)
Sequence of Bile acid receptor (Homo sapiens) (Q96RI1 whole entry, looked up, the tested form may be a part): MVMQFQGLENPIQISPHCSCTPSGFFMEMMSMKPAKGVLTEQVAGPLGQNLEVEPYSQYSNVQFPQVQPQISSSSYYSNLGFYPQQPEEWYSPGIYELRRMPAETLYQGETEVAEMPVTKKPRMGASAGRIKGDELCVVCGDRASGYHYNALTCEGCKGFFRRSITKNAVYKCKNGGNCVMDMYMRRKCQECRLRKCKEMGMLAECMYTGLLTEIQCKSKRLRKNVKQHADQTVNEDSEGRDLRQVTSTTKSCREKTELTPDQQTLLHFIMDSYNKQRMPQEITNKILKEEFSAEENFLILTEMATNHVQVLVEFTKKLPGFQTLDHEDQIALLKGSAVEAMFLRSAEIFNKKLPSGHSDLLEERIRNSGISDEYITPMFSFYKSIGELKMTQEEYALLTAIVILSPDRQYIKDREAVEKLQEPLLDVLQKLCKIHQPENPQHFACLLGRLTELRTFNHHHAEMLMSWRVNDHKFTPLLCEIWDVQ
Method in brief: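 HEK293T protein-fragment complementation assay: FXR and SRC-1 coactivator are fused to reporter fragments, and their interaction restores a fluorescent reporter. Readout was taken 8 h after dosing, with gain of signal fit relative to DMSO.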

[12] = target: Bile acid receptor (Homo sapiens) (UniProt Q96RI1); test: OT_FXR_FXRSRC1_1440: Odyssey Thera (OT) 24-hour HEK293T Protein-Complementation Assay for Farnesoid X receptor/SRC-1 Co-activator (AID 2283384)
Method in brief: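 HEK293T cells, 24 h after chemical dosing. FXR–SRC-1 coactivator interaction read as fluorescence from protein-fragment complementation of a split reporter. Gain of signal fitted against DMSO baseline.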

[13] = target: guinea pig Sigma Receptor, Non-selective Binding, SIGMAR1 (gene 100135589) (UniProt Q60492); test: NVS_OR_gSIGMA_NonSelective: NovaScreen (NVS) Nuclear Receptor Binding Assay for guinea pig Sigma Receptor, Non-selective Binding (AID 2283367)
Sequence of guinea pig Sigma Receptor, Non-selective Binding, SIGMAR1 (gene 100135589) (Q60492 whole entry, looked up): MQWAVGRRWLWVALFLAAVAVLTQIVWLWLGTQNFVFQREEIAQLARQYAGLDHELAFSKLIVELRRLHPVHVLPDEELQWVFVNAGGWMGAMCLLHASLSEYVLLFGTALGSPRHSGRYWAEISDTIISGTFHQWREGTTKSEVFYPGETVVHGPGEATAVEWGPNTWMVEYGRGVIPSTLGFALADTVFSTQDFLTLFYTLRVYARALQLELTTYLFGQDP
Method in brief: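 Guinea pig brain membranes, cell-free radioligand binding; read 1 h after dosing by filter-based scintillation counting. Loss of signal vs DMSO baseline taken as displacement. Primary screen single concentration 25 uM in duplicate; actives retested in concentration series.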

[14] = system: guinea pig Dopamine Transporter (DAT), gene 100714898; test: NVS_TR_gDAT: NovaScreen (NVS) Transporter Assay for guinea pig Dopamine Transporter (DAT) (AID 2283369);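 also: active compounds lower bound radioligand signal relative to DMSO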
Method in brief: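 Scintillation counts of filter-retained radioligand report binding to guinea pig striatal membranes after 2 h. Activity scored as signal loss relative to DMSO, first at 25 uM in duplicate, then in concentration series to 50 uM.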

SMILES	outcome [1]	AC50 [2]	outcome [3]	outcome [4]	outcome [5]	outcome [6]	outcome [7]	outcome [8]	outcome [2]	AC50 [9]	AC50 [10]	outcome [10]	outcome [11]	outcome [12]	AC50 [13]	outcome [14]	AC50 [4]	AC50 [3]
CCCN(CCC)C(=O)SCC	inactive	7.09 µM (active)	inactive	inactive	inactive	inactive	inactive	inactive										
C[C@]12CC[C@@H]3c4ccc(O)cc4C[C@@H](CCCCCCCCCS(=O)CCCC(F)(F)C(F)(F)F)[C@H]3[C@@H]1CC[C@@H]2O (stereo partly specified)		13.1 µM (active)	inactive	inactive			inactive	inactive	inactive	9.12 µM (active)	3.4 µM (active) and 2.01 µM (active)	inactive	inactive	inactive				
CC(=O)[C@H]1CC[C@H]2[C@@H]3CCC4=CC(=O)CC[C@]4(C)[C@H]3CC[C@]12C				inactive	inactive	inactive	inactive	inactive		6.22 µM (active)	17.4 µM (active)	inactive			1.16 µM (active)	inactive	4.07 µM (active)	
O=C(c1ccccc1)C1CCCCC1			inactive	inactive	inactive	inactive	inactive	inactive				inactive	inactive	inactive		inactive		6.52 µM (active)
